A collection of fitness landscapes (doi:10.1016/j.celrep.2020.107928)
In all, about 81,000 sequences were measured (“one-hybrid fitness for binding parS DNA”: median about -0.17, highest 2% from about 0.51 on). This is one part of a sample in which the highest values are shown more often than they occur.

B1: Caulobacter ParB omega fusion; a variant is named by its letters at X, in order, B8GW30 (parent)
chain: MESVVVGEPGMSEGRRGLGRGLSALLGEVDAAPAQAPGEQLGGSREAPIEILQRNPDQPRRTFREEDLEDLSNSIREKGVLQPILVRPSPDTAGEYQIVAGERAWRAAQRAGLKTVPIMVRELDDLAVLEIGIIENVQRADLNVLEEALSYKVLMEKFERTQENIAQTIGKSXSHVANXMRLLXLPDEVQSYLVSGELTAXHARAIAAAADPVALAKQIIEGGLSVRETEALARKAPNLSAGKSKGGRPPRVKDTDTQALESDLSSVLGLDVSIDHRGSTGTLTITYATLEQLDDLCNRLTRGI

Variants of: B1
Assay: one-hybrid fitness for binding parS DNA (scaled: cognate 1, non-cognate 0); higher = stronger binding
Conditions: with parS DNA site
Summary of the method: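 On M9-minus-histidine containing 0.1 mM IPTG and 5 mM 3-AT, E. coli USO cells with a HIS3 reporter, site 19 bp from the promoter, grew 48 hours at 37°C to select Caulobacter ParB libraries randomised at four specificity codons. Plasmids from before and after were Illumina-sequenced, with three replicate libraries pooled and variants under 10 reads left out. Fitness is the log change in variant-to-wild-type read ratio, rescaled against cognate and non-cognate.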

Variant | one-hybrid fitness for binding parS DNA
SYNF | ≤ 0.2
QNNL | ≤ 0.2
QNNR | ≤ 0.2
VNTR | ≤ 0.2
TLTC | ≤ 0.2
VASF | ≤ 0.2
ARLY | ≤ 0.2
RPNT | ≤ 0.2
RENT | ≤ 0.2
RERT | 0.216
RPRT | ≤ 0.2
RSRP | ≤ 0.2
RCRT | 0.818
RSRT | 0.832
RCNT | 0.879
RDYT | ≤ 0.2
RSRH | 0.232
RSYT | 0.846
SLNY | ≤ 0.2
EHPE | ≤ 0.2
LPKC | ≤ 0.2
QHRW | ≤ 0.2
TTHM | ≤ 0.2
QPTM | ≤ 0.2
YDPM | ≤ 0.2
GMKG | ≤ 0.2

Variant | one-hybrid fitness for binding parS DNA
RWAD | ≤ 0.2
RWAN | 0.26
RWFN | ≤ 0.2
RWAS | 0.876
RWFY | ≤ 0.2
RWFS | 0.691
GDED | ≤ 0.2
SDVG | ≤ 0.2
NRHA | ≤ 0.2
RGGA | 0.285
DRSA | ≤ 0.2
RRQA | 0.699
RRSA | 0.693
RRHA | 0.693
DRHA | ≤ 0.2
RRGA | 0.749
DRQA | ≤ 0.2
NRSA | ≤ 0.2
NRGA | ≤ 0.2
NRQA | ≤ 0.2
GDYT | ≤ 0.2
HYRC | ≤ 0.2
YDLT | ≤ 0.2
IYQL | ≤ 0.2
WAPR | ≤ 0.2
MWAV | ≤ 0.2

Variant | one-hybrid fitness for binding parS DNA
ANEG | ≤ 0.2
LPHA | ≤ 0.2
SKVC | ≤ 0.2
PETH | ≤ 0.2
DRLA | ≤ 0.2
NRCA | ≤ 0.2
RRCA | 0.761
RRNA | 0.627
DRCA | ≤ 0.2
RRDA | 0.851
RRLA | 0.815
NRNA | ≤ 0.2
NRLA | ≤ 0.2
DRNA | ≤ 0.2
QLGG | ≤ 0.2
IAPM | ≤ 0.2
RPYR | ≤ 0.2
TTSM | ≤ 0.2
ICYT | ≤ 0.2
SEWR | ≤ 0.2
RRYA | 0.813
NRYA | ≤ 0.2
RRRA | 0.501
DLNV | ≤ 0.2
GSGS | ≤ 0.2
YIFC | ≤ 0.2

Variant | one-hybrid fitness for binding parS DNA
INTG | ≤ 0.2
RVES | 0.948
RVEH | ≤ 0.2
RVEF | ≤ 0.2
RVET | 0.691
RVEG | 0.813
RVEC | 0.805
RVEP | ≤ 0.2
RVEI | ≤ 0.2
RVEK | ≤ 0.2
RVEM | 0.231
RVEN | 0.294
RVED | ≤ 0.2
HNSL | ≤ 0.2
FLAG | ≤ 0.2
RRQE | ≤ 0.2
SFER | ≤ 0.2
HAWC | ≤ 0.2
PTHS | ≤ 0.2
RYFA | 0.573
NYFA | ≤ 0.2
RYAA | 0.559
PYFA | ≤ 0.2
NNWM | ≤ 0.2
DTAQ | ≤ 0.2
AYES | ≤ 0.2

Variant | one-hybrid fitness for binding parS DNA
PDYS | ≤ 0.2
LGYC | ≤ 0.2
PVSM | ≤ 0.2
NIVA | ≤ 0.2
RIVA | 0.585
RIKA | 0.745
YQPY | ≤ 0.2
GEYG | ≤ 0.2
TWSS | ≤ 0.2
LCRP | ≤ 0.2
RKDG | 0.939
RKDH | 0.231
RKNR | ≤ 0.2
RKDN | 0.329
RKNG | 0.907
RKNQ | ≤ 0.2
TSWS | ≤ 0.2
KARL | ≤ 0.2
PVGS | ≤ 0.2
QVWC | ≤ 0.2
RHFP | ≤ 0.2
RHFT | 0.707
RHAT | 0.865
RHAM | 0.28
RHAY | 0.403
RHFN | 0.319

Variant | one-hybrid fitness for binding parS DNA
HWFS | ≤ 0.2
RPMV | ≤ 0.2
ETTA | ≤ 0.2
SPEG | ≤ 0.2
RCSC | 0.961
RSSN | 0.436
RSSH | ≤ 0.2
RESC | 0.215
RSSC | 0.966
RPSC | ≤ 0.2
TKKI | ≤ 0.2
QGCC | ≤ 0.2
LEMT | ≤ 0.2
CTGE | ≤ 0.2
VMPA | ≤ 0.2
NSSL | ≤ 0.2
RLPK | ≤ 0.2
RLPQ | ≤ 0.2
RLIT | 0.795
RLID | ≤ 0.2
RLPT | 0.58
RLIH | 0.21
TGTF | ≤ 0.2
